Structures are written as SMILES. Screen size: about 68,000 compounds; about 2,700 (4%) showed an effect of 50% or more. This excerpt belongs to a sample that is enriched for strong results.

The subject of the assay is Plasmodium berghei. As to the kind of experiment: Screen against P. berghei liver stage (PbLuc), transformed with Luciferase, at 2uM. To be noted: tested at 2 uM. In kind it is functional, HepG2.
Take `O=C(CN1CC(n2cccn2)C1)NCCc1c[nH]c2ccccc12`: the INHIBITION was 25.74%.

For the molecule `Cc1cccc(COC[C@@H]2CC[C@H]3[C@H](CCN3Cc3ccco3)O2)n1`, the INHIBITION was determined as 2.39%.

`COc1ccc(C2SCC(=O)Nc3ccsc32)cc1OC` (stereo unspecified): the INHIBITION was 7.62%.

`Cc1cncc(C(=O)N2CC[C@@]3(C[C@H](NS(C)(=O)=O)CCO3)C2)c1`: the INHIBITION came out at 17.83%.

In the case of `COc1ccc(C(O)CNC(=O)Nc2cc(C)nn2C)cc1` (stereo unspecified), the INHIBITION is 34.83%.

With `Cn1nc(-c2cccs2)cc1[C@H]1CN2CC[C@H]1C[C@@H]2CNS(C)(=O)=O`, the INHIBITION is listed as 40.83%.

`Fc1ccccc1-c1nnn(CCCc2nn[nH]n2)n1`: the INHIBITION was found to be -1.29%.

Take `Cc1ccc(CC(=O)Nc2cc(C(C)C)n[nH]2)cn1`: the INHIBITION is given as 29.54%.

Consider `C[C@@H]1CN(Cc2nc(C(N)=O)no2)CC[C@@]1(O)C1CCOCC1`, for which the INHIBITION is on record as 26.14%.

Take `Cc1ccc(C(CNCc2cccc3c2OCO3)N2CCOCC2)o1` (stereo unspecified): the INHIBITION is 71.53%.

Regarding `CC(=O)N1CCCCCC1C1CCN(Cc2nnc(C(C)(C)C)o2)CC1` (stereo unspecified), the INHIBITION came to 30.82%.

Take `CCN(C(C)=O)c1nc(CN2CCN(c3nccs3)CC2)cs1`: the INHIBITION was 55.36%.

As for `CCC(CC)C(CNC(=O)Nc1cnn(CCOC)c1)N(C)C` (stereo unspecified), the INHIBITION is 66.11%.

For the molecule `O=C(CCn1cccn1)NCCOc1cccc(Cl)c1`, the INHIBITION is given as 8.78%.

For the molecule `COc1ccc(-c2cc3cccn(CC(=O)N4CCOCC4)c-3n2)cc1`, the INHIBITION came to -16.87%.

For `COc1ccc(-n2nc(C3CC3)nc2CCn2cnnn2)cc1`, the INHIBITION is reported as -4.15%.

On to `C=C(C)COc1cccc(C(=O)N(CC)Cc2nc(COC)no2)c1`, for which the INHIBITION is -18.57%.

In the case of `CCN1CCN(C)C(=O)C12CCN(Cc1cccc(C)c1)CC2`, the INHIBITION is on record as 60.6%.

For the molecule `Cc1noc(C)c1CS(=O)(=O)CC(=O)NCCc1cccs1`, the INHIBITION is -49.96%.

With `COc1nccnc1N1CCCC2(C1)C(=O)N(C)c1ccccc12` (stereo unspecified), the INHIBITION was -8.8%.

For `CCCc1nc(C)c(C(=O)NS(=O)(=O)c2cccnc2)s1`, the INHIBITION is on record as -25.2%.

On to `CCOCCN1CCN(c2ccc(C#N)cn2)CC1`, for which the INHIBITION is recorded as 13.14%.

With `COc1cc(C)c(NC(=O)CCn2cccc2)cc1OC`, the INHIBITION turned out to be 30.42%.

On to `CNC(=O)c1n[nH]c2c1C(c1cccc3c1OC(C)(C)C3)CC(=O)N2` (stereo unspecified), for which the INHIBITION is 48.21%.

On to `COc1ccccc1CN1CCC(c2nn(CCN)c3nccnc23)C1` (stereo unspecified), for which the INHIBITION is -6.04%.

As for `Cc1cccc(C(=O)N2CCC3(CC2)CC(c2cnn(C)c2)CO3)c1` (stereo unspecified), the INHIBITION is 11.79%.

Turning to `Cc1cnn(CC2CCCN2C(=O)c2cccc(CC#N)c2)c1` (stereo unspecified), the INHIBITION worked out at -17.11%.

As to `Cc1noc(C)c1-c1cncc(CC2CCN(C(=O)c3cc[nH]n3)C2)n1` (stereo unspecified), the INHIBITION is 61.16%.

With `COCCn1c2c(ccc1=O)CC(NCc1cccnc1OC)CC2` (stereo unspecified), the INHIBITION turned out to be -1.81%.

As to `O=C(CSc1ccc(F)cc1F)NS(=O)(=O)c1ccc2c(c1)OCCO2`, the INHIBITION turned out to be 27.47%.

As to `N#Cc1ccccc1CN1C[C@H]2CC[C@@H](C1)N(CC1CCC1)C2=O`, the INHIBITION stood at -39.43%.

For `COCC1CN(Cc2ccc(C)o2)Cc2cnn(CC3CCOCC3)c21` (stereo unspecified), the INHIBITION turned out to be -24.39%.

With `O=C(NCCN1CCOC1=O)c1ccc2sccc2c1`, the INHIBITION is 61.27%.

For the molecule `O=C(N[C@@H]1CN(CC2CC2)[C@@H]2CCCO[C@@H]21)c1cscn1`, the INHIBITION turned out to be 17.24%.

Consider `Cc1ccc(CN2C[C@@H](OCc3csc(C)n3)[C@H]3COC[C@H]32)s1`, for which the INHIBITION is listed as 9.36%.

In the case of `CCCN1CCN(C(=O)Cc2cccnc2)[C@H]2CS(=O)(=O)C[C@H]21`, the INHIBITION was 23.19%.

Consider `COc1cccc2ccc(CN3CCN(c4ccncc4)CC3)nc12`, for which the INHIBITION came to 65.42%.

Consider `COc1c(CNC2CCN(C(C)(C)C)CC2)c(C(C)C)nn1C`, for which the INHIBITION is 51.19%.

`CC(=O)N1CCN(Cc2ccncc2)CC2(CC(=O)N(C)C2)C1` (stereo unspecified): the INHIBITION was 3.49%.

Turning to `Cc1ccc(NC(=O)N2CC(C(=O)NC(C)C)C3(CCOCC3)C2)cc1` (stereo unspecified), the INHIBITION is 33.65%.

Regarding `Cn1cnnc1S(=O)(=O)C1CCN(C(=O)c2ccco2)CC1`, the INHIBITION is given as 31.78%.

As for `CN(C)CCN1C[C@@H]2CN(S(=O)(=O)c3ccccc3)C[C@@H]2C1=O`, the INHIBITION is reported as 19.16%.

For `CC(C)c1noc(CNc2ccc(OC(F)F)cc2OC(F)F)n1`, the INHIBITION is listed as -70.61%.

With `O=C(CSCC1CC1)N1C[C@H]2CC[C@@H](C1)N(Cc1ccccn1)C2=O`, the INHIBITION stood at 36.66%.

For the molecule `Cc1cc(CNc2nccc(N)n2)c2[nH]c(C)c(C)c2c1`, the INHIBITION was -5.41%.

For the molecule `Cc1nc(CNCc2c(C(C)C)nn(C)c2N2CCOCC2)cs1`, the INHIBITION was found to be 7.64%.

Take `FC(F)(F)CCc1ncnn1-c1ccc2c(c1)OCO2`: the INHIBITION came out at 11.9%.

In the case of `CNC(=O)C(C)(C)N1CCC[C@H]1C(=O)NC(C)(C)C`, the INHIBITION turned out to be 30.4%.

Regarding `CCN(Cc1ccco1)C(=O)Nc1cc(C(F)(F)F)c[nH]c1=O`, the INHIBITION is on record as 28.65%.

As to `CCN(Cc1cccc(-c2ccncc2)c1)S(C)(=O)=O`, the INHIBITION was 63.1%.

As for `Cc1cc(NCCC(=O)NC2CCCC2)nc(-c2ccncc2)n1`, the INHIBITION was determined as -82.36%.

Consider `Cn1ncc2c(=O)[nH]c(CN3CCCC3CC(C)(C)C)nc21` (stereo unspecified), for which the INHIBITION is listed as 70.27%.

Take `CN1CCO[C@@H]2CN(C(=O)Cc3cccs3)CC[C@@H]2C1`: the INHIBITION was 52.96%.

Consider `Cc1noc(C)c1CCC(=O)N1CCN(CCn2cncn2)CC1`, for which the INHIBITION is reported as 33.75%.

For `COc1cc(C)ccc1C(=O)N1CCC2(CCC(=O)N(C(C)C)C2)CC1`, the INHIBITION is -4.62%.

Take `CN1CCCC1CNC(=O)CCOc1ccc(Br)cc1` (stereo unspecified): the INHIBITION worked out at -80.31%.

The record behind these values is ChEMBL document CHEMBL4513216, “Probing the Open Global Health Chemical Diversity Library for Multistage-Active Starting Points for Next-Generation Antimalarials” (ACS Infect Dis, 2020).
